Bioassay records as filed in PubChem BioAssay.
Shown are actives, neighbours in structure and some others; about 9.5% of the full set was active somewhere.
RE007 growth inh – less growth of the S. pombe RE007 Vpr strain | S. pombe RE007 Vpr strain, BacTiter-Glo ATP luminescence, 24 h | Potency, µM (series often up to 92.2 µM), for the others: at the top dose activity change, negative = less growth, hits mostly inhibitors | hit rate 0.21% among 360,000 | AID 651644; active means well fitted falling curve with a large enough effect; inconclusive means small, poorly fitted or top-dose-only effect; inactive means no such curve, though single readings can be large or run the other way; further: on the % scale 0 is the no-effect control and ±100 the full control effect; nearly all actives have a fitted effect of over 50% in size
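Fission yeast strain RE007, carrying one chromosomally integrated HIV-1 vpr copy, was seeded at OD 0.01 in PMG+AL medium with 23 nL pinned compound. After 24 h at 30 °C and 99% humidity, viability was read by BacTiter-Glo luminescence.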
SARS PLP yeast – blocks SARS-CoV papain-like protease in a yeast assay | Potency, µM (titrated, usually from 32.9 µM), inactives show top-dose activity, positive = growth rescue, hits mostly activators | AID 485353 | hit rate 0.19% among 330,000 | S. cerevisiae expressing SARS-CoV PLpro, growth rescue; further: 0% is about no effect; nearly all actives have a fitted effect of over 55% in size
NS1 inh – inhibitors of influenza NS1 protein function | Potency, µM (top dose mostly 46.1 µM), for inactives: at the top dose activity, positive = more growth | hit rate 0.4% among 270,000 | AID 2326; further: actives are rising curves; nearly all actives have a fitted effect of over 50% in size
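OD600 was taken as the measure of yeast growth restored by compound in an NS1-expressing S. cerevisiae strain. Cells had been washed out of glucose medium and diluted 1:100 into galactose -URA medium, pH 6.0.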
Pf growth 96h – inhibits malaria parasite growth, 96 h; Potency, µM (highest dose often 28.7 µM), without a hit: at the top dose activity change, negative = inhibition, usual class: inhibitors; P. falciparum luciferase reporter growth, 96 h; hit rate 6.9% among 320,000; active means well fitted inhibition curve with a large enough effect; inconclusive means small, poorly fitted or top-dose-only effect, or another doubt; inactive means no such curve, though single readings can be large or run the other way; further: on the % scale 0 is the no-effect control and ±100 the full control effect
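Cell-based qHTS: luciferase-tagged P. falciparum in erythrocytes (2% hematocrit, 0.05% parasitemia final) incubated with compounds for 96 hours, 37 C, 5% CO2; luciferase detection reagent then added and luminescence measured.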
Pf growth 48h – P. falciparum growth inhibition at 48 hours (one generation); P. falciparum luciferase growth in erythrocytes, 48 h; Potency, µM (highest dose often 28.7 µM), inactives show top-dose activity change, negative = inhibition, hits mostly inhibitors; AID 504832; hit rate 5.9% among 310,000; active means well fitted inhibition curve with a large enough effect; inconclusive means small, poorly fitted or top-dose-only effect, or another doubt; inactive means no such curve, though single readings can be large or run the other way; further: on the % scale 0 is the no-effect control and ±100 the full control effect
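Erythrocytes infected with P. falciparum carrying an integrated firefly luciferase reporter (2% hematocrit, 0.1% parasitemia final) were exposed to compounds in RPMI 1640 with 0.5% Albumax at 37 C, 5% CO2. Growth inhibition was scored as reduced luminescence.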
* hit, by the source's call; ? = inconclusive; nt = not tested or not shown. Unless noted, the call rests on the fitted dose curve. Potency means the concentration at half of the fitted maximal effect.

SMILES	RE007 growth inh	SARS PLP yeast	NS1 inh	Pf growth 96h	Pf growth 48h
CC(C)c1ccc(C(=O)Nc2ccc(S(=O)(=O)NC3=NCCCCC3)cc2)cc1	1%	nt	nt	nt	nt
CC(=O)Nc1ccc(S(=O)(=O)NC2=C(N3CCN(Cc4ccccc4)CC3)C(=O)c3ccccc3C2=O)cc1	?	3%	-6%	1.2µM*	nt
COc1ccc(OC)c(-c2cc(C(=O)Nc3c(C)nn(Cc4ccccc4C)c3C)no2)c1	-5%	-17%	-49%	17%	5.2µM*
C/C(=N\NC(=O)C(C)Sc1ccccc1)c1ccc([N+](=O)[O-])cc1 (stereo unspecified)	3%	7%	3%	9.3µM*	-11%
C#CCOCCOCCOCCNc1nc(N2CCOCC2)nc(N2CCN(C(=O)[C@H]([C@@H](C)CC)n3cc(CCCCN)nn3)CC2)n1	1%	25%	4%	8.3µM*	?
O=C1CC(Cc2ccc(Br)cc2)C(=O)N1c1ccccc1 (stereo unspecified)	-11%	-3%	16%	?	6%
Cc1c(C(=O)NCc2nnc(-c3ccccc3)o2)oc2c(F)cccc12	18%	-3%	-3%	1%	17%
CCOc1c(Br)cc(CNc2ccc3c(c2)OCCO3)cc1OC	-20%	3%	-10%	0.83µM*	nt
CSc1nc(=NC(C)=O)ss1	-6%	-3%	-38%	5.2µM*	10%
CCCCn1nc(C(=O)Nc2nc3c(s2)CCCC3)c2ccccc2c1=O	-1%	21%	5%	6.6µM*	?
Fc1ccc(-c2[nH]ncc2CN2CCN(c3ccc(F)cc3)CC2)cc1	-9%	-1%	-1%	7%	5%
C=CCc1cccc(/C=N/n2cnnc2)c1O	-20%	-7%	-23%	?	44%
Cc1cc(C)nc(N(C#N)Cc2cccc([N+](=O)[O-])c2)n1	1%	1%	-2%	30%	-23%
COc1cc(CCC(=O)Nc2ccc(Cl)c(C(F)(F)F)c2)cc(OC)c1OC	5%	-3%	-19%	?	?
N#CC1c2ccccc2C=CN1C(=O)N(c1ccccc1)c1ccccc1 (stereo unspecified)	-19%	nt	nt	nt	nt
COc1ccc(CCNC(=O)c2cc(S(=O)(=O)N3CCOCC3)cn2C)cc1OC	2%	6%	7%	7.4µM*	17%
Cc1ccc(C(=O)NCCN2C3=NC[C@H](Cc4ccc(O)cc4)N3C[C@H]2Cc2ccc(O)cc2)cc1Br	-5%	0%	-1%	2.9µM*	4.1µM*
O=C(NCCOC12CC3CC(CC(C3)C1)C2)c1cccc(Br)c1	?	-6%	-64%	4.1µM*	9.3µM*
COc1cc(NC(=S)N2CCN(S(C)(=O)=O)CC2)cc(OC)c1	-2%	1%	12%	?	7%
Cc1cc(-c2ccccc2)nc(N/N=C/c2ccc(O)cc2O)n1	?	-14%	-84%	-11%	?
CCCCNC(=O)CC1N=C2c3ccccc3N=C(SCC(=O)Nc3cccc(C)c3)N2C1=O (stereo unspecified)	3%	3%	11%	2.6µM*	1.9µM*
COc1cccc(C(=O)Nc2cc3c(cc2N2CCCC2)n(C)c(=O)n3C)c1	-3%	-15%	0%	12µM*	-3%
CC1(C#N)c2ccccc2C(Br)=CN1C(=O)c1ccccc1 (stereo unspecified)	3%	9%	nt	?	10µM*
CC1CCCCN1C(=O)c1ccc(Br)o1 (stereo unspecified)	-10%	1%	-9%	?	0%
O=C(c1cccs1)N1CCC2(O)CCCCC2C1c1ccc(F)cc1 (stereo unspecified)	18%	-6%	2%	41%	8%
SMILES	RE007 growth inh	SARS PLP yeast	NS1 inh	Pf growth 96h	Pf growth 48h
COc1ccccc1NS(=O)(=O)c1cccc(NC(=O)c2sc3ccccc3c2Cl)c1	-20%	1%	3%	-20%	12µM*
N#Cc1c(Cl)nc(Cl)c2c1CCN(Cc1ccccc1)C2	-4%	2%	-4%	?	-16%
CCc1cc(C(=O)Nc2ccc(S(=O)(=O)NC3=NCCCCC3)cc2)sc1C	2%	-3%	nt	4.1µM*	?
COc1ccc(C[C@H]2CN3C(=NC[C@@H]3C(C)C)N2C[C@H](C)NC(=O)c2ccc(C)c(Br)c2)cc1	2%	0%	4%	2.9µM*	?
Cn1c(C2CCCCC2)nc2ccccc21	3%	-2%	-4%	?	-13%
CCc1nc2ccc(C(=O)NCCCn3ccnc3)cn2c1N(CC)C(=O)NCCc1ccccc1	-22%	nt	nt	nt	nt
NS(=O)(=O)c1ccc(CNC(=O)c2cc(-c3cccnc3)nc3ccc(Br)cc23)cc1	11%	?	3%	?	-24%
O=C(Nc1cccnc1)c1ccc([N+](=O)[O-])s1	5%	-12%	nt	?	5.2µM*
COc1cccc(C2=CC(c3ccc(C)cc3)n3ncnc3N2)c1 (stereo unspecified)	nt	-2%	-16%	46%	?
CC(C)(C)c1cc(C(=O)N/N=C/c2ccc(O)cc2)n(-c2ccccc2)n1	9%	16%	0%	-8%	9.3µM*
Cc1cccc(C)c1NC(=O)CNC(=O)c1ccc(NS(=O)(=O)c2ccc3[nH]c(=O)[nH]c3c2)cc1	0%	0%	nt	0%	2%
CCOC(=O)c1c(-c2ccc(C)o2)csc1NC(=O)CSc1nnc(C)s1	1%	-6%	-61%	169%	12µM*
CCOC(=O)c1c(CC(C)C)csc1NC(=O)COC(=O)c1ccc(O)cc1	5%	2%	nt	9.3µM*	?
CC(C)(C)CC(C)(C)c1ccc(O)c(CN2CCN(CCC#N)CC2)c1	-1%	-8%	0%	nt	1.7µM*
CC1Cc2cc(S(=O)(=O)N3CCCCC3C)ccc2N1C(=O)C1CCC1 (stereo unspecified)	3%	-3%	-11%	10µM*	?
O=C(Nc1ccccc1Cl)C1CCCN(S(=O)(=O)c2cccc3cccnc23)C1 (stereo unspecified)	23%	5%	14%	28%	?
O=C1N=C(N2CCCC2)CN1c1ccccc1	-2%	2%	2%	7%	8%
CCn1c(-c2cc(-c3ccccc3OC)nc3ccccc23)n[nH]c1=S	nt	-8%	13%	3.3µM*	2.6µM*
COc1ccc(-c2ccc(NS(=O)(=O)c3cc([N+](=O)[O-])c(C)c([N+](=O)[O-])c3)cc2)nn1	-10%	1%	-7%	32%	28%
CCOC(=O)Nc1c2ccccc2nc2ccccc12	nt	-4%	-4%	10µM*	15µM*
